Marburg entry inh – Marburg virus entry inhibition. Marburg virus pseudotyped entry inhibition, cell reporter. Potency, µM (series often up to 37.8 µM), inactives show at the top dose activity change, negative = inhibition, most hits filed as inhibitors. 300,000 compounds, 1.8% hits. AID 540276; calls by dose curve; tested in HEK293 cells; note: potency is the fitted concentration of half-maximal effect
Vaccinia Venus – vaccinia inhibition (Venus reporter); Potency, µM (series often up to 36.5 µM), for inactives: at the highest dose activity change, negative = inhibition, most hits filed as inhibitors; 330,000 compounds, 0.46% hits; AID 720580; Vaccinia virus Venus reporter expression, fluorescence; calls by dose curve; tested in A549 cells; note: potency is the fitted concentration of half-maximal effect; nearly all actives have a fitted effect of over 30% in size
LASV entry inh – inhibitors of Lassa virus binding or cell entry; AID 540256; 300,000 compounds, 1.2% hits; Potency, µM (top dose mostly 37.9 µM), without a hit: at the highest dose activity change, negative = inhibition, hits mostly inhibitors; Lassa virus pseudotype entry inhibition, cell reporter; calls by dose curve; tested in HEK293 cells; note: potency is the fitted concentration of half-maximal effect; nearly all actives have a fitted effect of over 50% in size
VACV mCherry inh – inhibitors of vaccinia virus infection (mCherry reporter signal); Potency, µM (series often up to 36.5 µM), inactives show top-dose activity change, negative = inhibition, most hits filed as inhibitors; Vaccinia virus mCherry reporter infection, fluorescence; 310,000 compounds, 0.63% hits; calls by dose curve; tested in A549 cells; note: potency is the fitted concentration of half-maximal effect; nearly all actives have a fitted effect of over 35% in size
FMDV inh – antivirals against foot and mouth disease virus | FMDV antiviral cell-based qHTS | Potency, µM (series often up to 57.9 µM), without a hit: at the top dose activity change, negative = inhibition, usual class: inhibitors | 410,000 compounds, 1.2% hits | AID 1159524; calls by dose curve; tested in HEK293T cells; note: read-out not given here; potency is the fitted concentration of half-maximal effect; nearly all actives have a fitted effect of over 45% in size
HCMV inh – inhibitors of human cytomegalovirus; HFF cells, HCMV-luciferase reporter, 72 h; hits give low values; activity change, negative = inhibition, % at 57.5 µM; 410,000 compounds, 4.5% hits; AID 1259415; in the data active = activity change below about -60%; inconclusive = no clear call, values can overlap the other calls; inactive = above about -39%
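Two compound doses tested in HFFs infected with HCMV-luciferase, MOI 1 PFU/cell, 72 h at 37C. Lysate luminescence read with OneGlo; data normalized against buffer-only and 10uM Salinomycin inhibitor controls.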
Numbers without * were called inactive; i = inactive; ? = inconclusive; . = not tested or not shown; [ ] = remark or other dose. Hits are enriched below; roughly 6.5% of the tested compounds scored in any of these assays. % is set by controls: 0 for no effect and ±100 for the full control effect.

SMILES	Marburg entry inh	Vaccinia Venus	LASV entry inh	VACV mCherry inh	FMDV inh	HCMV inh
Cc1ccc2cc(/C=N/NC(=O)c3ccccc3O)c(Cl)nc2c1	?	-5%	0%	-13%	?	5
Cc1cccc(C(=O)Nc2sc3c(c2C(=O)O)CCC3)c1	.	.	.	.	?	-1
CN(CC(=O)Nc1ccccc1C(F)(F)F)C(=O)c1cc([N+](=O)[O-])ccc1N1CCOCC1	-19%	-13%	1%	-10%	-15%	.
CN1C(=O)C(CC(=O)NCCc2ccccc2)N(NC(=O)c2ccc(Cl)cc2)C1=S (stereo not drawn)	.	.	.	.	-10%	-74*
COc1cc(N(C)C)c(OC)cc1C=O	.	-3%	.	-14%	.	.
O=C(Nc1cccnc1)c1cc(Br)c(Br)s1	18%[46.1 µM]	-2%	19%	-1%	20%	-2
CCCNc1nc2c(c(=O)n(C)c(=O)n2C)n1Cc1cccc(C)c1	-18%	-29%	-25%	?	?	-62*
CCC(CC)C(=O)Oc1c(Sc2ccccc2[N+](=O)[O-])c(C)nn1C(C)(C)C	-27%	-16%	-7%	-28%	?	4
Cc1ccc(C)c(N2C(=O)c3ccc(C(=O)Nc4ccccn4)cc3C2=O)c1	.	-20%	.	-28%	-3%	47
Cc1ccc(NC2=C(N3CCCCC3)C(=O)c3ccccc3C2=O)cc1	?	-14%	?	i	.	-103*
Cc1ccccc1NC(=O)c1ccc(Nc2c([N+](=O)[O-])cc([N+](=O)[O-])c3ccccc23)cc1	?	-25%	?	?	?	-92*
CC(=O)NC(c1cccs1)c1cc(F)c2cccnc2c1O (stereo not drawn)	.	.	.	.	-22%	-100*
Cc1ccc(Cn2c(SCc3ccc(C(=O)N4CCCCC4)cc3)nc3ccncc32)cc1	?	?	-15%[46.1 µM]	-21%	-18%	-60*
Cc1ccc(C)c(CN2C(=O)c3ccccc3S(=O)(=O)c3ccc(C(=O)N4CCN(c5ccccn5)CC4)cc32)c1	?	-12%	?	-6%	-4%	-71*
Cc1cc2ccccn2c1C(=O)c1ccc([N+](=O)[O-])o1	?	?	?	?	?	-66*
CN1CCN(c2ccc(-c3cc(NC=O)c4ncc(-c5ccc(F)c(Cl)c5)n4c3)cc2)CC1	.	-18%	.	?	14%	-92*
N#Cc1ccc(/C=C2\C=Cc3ccccc32)cc1	.	-13%	.	20%	.	.
Cc1ccc2cc(F)c(F)c(F)c2n1	.	8%	.	20%	-15%	-2
N#Cc1sc2nc3c(c(-c4ccco4)c2c1N)CCCC3	?	-15%	-13%	-15%	?	?
Cc1ccc(NC(=O)c2ccc(F)c(S(=O)(=O)N3CCc4ccccc4C3)c2)cc1F	.	-16%	-9%[46.1 µM]	-1%	0%	-68*
CN(c1ccc(C(=O)Nc2ccc(F)cc2F)cc1)S(=O)(=O)c1ccccc1	-27%	-26%	11µM*	-5%	?	-33
O=C(Cn1ncc2c([nH]c3ccccc32)c1=O)N1CCCCC1	.	.	.	.	-6%	-7
CC(=O)Nc1cccc(-c2cc3c(c4c2ccn4C)C2CCC3C2)c1 (stereo not drawn)	.	.	4%[46.1 µM]	.	.	.
COc1ccc(NC(=S)NC2CCCCCC2)c(OC)c1	21%	-4%	-2%	-22%	0%	-77*
Cc1c(C(=O)NCc2ccc3c(c2)OCO3)sc(=O)n1Cc1ccc(-c2ccccc2)cc1	.	3%	.	1%	-13%	-67*
COC(=O)C1=C(C)N(Cc2ccccc2)C(=NCc2ccc3c(c2)OCO3)NC1CCc1ccccc1 (stereo not drawn)	-12%[14.2 µM]	.	?	.	.	.
COc1cc(/C=C/c2ccc3cccc(OC)c3n2)c(OC(C)=O)c([N+](=O)[O-])c1	?	.	?	.	?	-84*
CN1C(=O)/C(=C\C(=O)c2cccs2)c2ccccc21	?	-5%	-10%	i	22µM*	-99*
CCOc1cc(/C=N/NC(N)=O)cc(Br)c1OCc1ccccc1F	-7%	-7%	-3%	-17%	?	-22
Cc1ccc(-c2nc(NC(=O)c3nn(C)cc3[N+](=O)[O-])sc2C)cc1	-1%	.	.	.	11µM*	-104*

Bioassay records from PubChem.
